Structures are written as SMILES.

In general, inhibition refers to the relative decrease from the control value, in per cent.

Assay [1] deals with Tyrosine-protein kinase Fyn (Homo sapiens) (UniProt P06241). As to conditions: at 1 µM.
The target of assay [2] is Tyrosine-protein kinase HCK (Homo sapiens) (UniProt P08631). The conditions noted are these: at 0.1 µM.
The target is the same in assay [3]. The conditions noted are these: at 1 µM.
Assay [4] concerns the target Insulin-like growth factor 1 receptor (Homo sapiens) (UniProt P08069). The conditions noted are these: at 0.1 µM.
For assay [5] the target is unchanged. As to conditions: at 1 µM.
Assay [6] deals with Insulin receptor (Homo sapiens) (UniProt P06213). As to conditions: at 0.1 µM.
Sequence of Insulin receptor (Homo sapiens) (P06213 28-758 limits assumed): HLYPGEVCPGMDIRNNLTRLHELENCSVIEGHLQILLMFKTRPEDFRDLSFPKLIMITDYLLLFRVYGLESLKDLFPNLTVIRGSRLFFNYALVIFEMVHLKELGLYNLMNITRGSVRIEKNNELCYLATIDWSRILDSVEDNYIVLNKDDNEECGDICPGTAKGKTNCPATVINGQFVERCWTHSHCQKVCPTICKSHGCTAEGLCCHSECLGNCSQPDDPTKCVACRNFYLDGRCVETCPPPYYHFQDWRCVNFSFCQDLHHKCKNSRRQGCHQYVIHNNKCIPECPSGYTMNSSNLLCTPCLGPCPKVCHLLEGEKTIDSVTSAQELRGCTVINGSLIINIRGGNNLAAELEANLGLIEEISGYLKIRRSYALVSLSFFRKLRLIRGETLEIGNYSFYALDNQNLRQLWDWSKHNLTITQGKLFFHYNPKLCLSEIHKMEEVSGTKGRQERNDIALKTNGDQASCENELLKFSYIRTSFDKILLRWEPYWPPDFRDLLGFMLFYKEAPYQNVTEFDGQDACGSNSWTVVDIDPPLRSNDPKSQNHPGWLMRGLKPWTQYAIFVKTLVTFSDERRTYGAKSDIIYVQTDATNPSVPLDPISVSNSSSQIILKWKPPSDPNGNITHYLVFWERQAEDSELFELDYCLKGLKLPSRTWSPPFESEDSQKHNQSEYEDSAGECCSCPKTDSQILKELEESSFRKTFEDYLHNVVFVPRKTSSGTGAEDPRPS
Sequence of Insulin receptor (Homo sapiens) (P06213 763-1382 limits assumed): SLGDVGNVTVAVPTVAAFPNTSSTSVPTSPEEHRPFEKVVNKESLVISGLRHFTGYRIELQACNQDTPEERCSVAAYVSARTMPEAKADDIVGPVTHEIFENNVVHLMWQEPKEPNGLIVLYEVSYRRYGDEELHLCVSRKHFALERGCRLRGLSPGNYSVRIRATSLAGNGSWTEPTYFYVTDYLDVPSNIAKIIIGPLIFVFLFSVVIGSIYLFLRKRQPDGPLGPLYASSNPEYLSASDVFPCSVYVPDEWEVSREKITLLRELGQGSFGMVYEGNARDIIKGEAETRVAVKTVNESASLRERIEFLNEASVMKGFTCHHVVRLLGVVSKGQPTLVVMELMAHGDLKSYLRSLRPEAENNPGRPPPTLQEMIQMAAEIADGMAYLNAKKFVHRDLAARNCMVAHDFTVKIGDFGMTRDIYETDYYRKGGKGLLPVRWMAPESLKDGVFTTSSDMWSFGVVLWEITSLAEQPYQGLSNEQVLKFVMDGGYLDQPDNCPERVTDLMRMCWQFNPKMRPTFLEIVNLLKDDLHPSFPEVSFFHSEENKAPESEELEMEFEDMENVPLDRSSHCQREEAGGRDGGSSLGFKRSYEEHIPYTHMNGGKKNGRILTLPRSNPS
The target is the same in assay [7]. The conditions noted are these: at 1 µM.
Assay [8] has as its target Insulin receptor-related protein (Homo sapiens) (UniProt P14616). As to conditions: at 0.1 µM.
The target is the same in assay [9]. As to conditions: at 1 µM.
For assay [10], the target named is T1, Tyrosine-protein kinase ITK/TSK (Homo sapiens) (UniProt Q08881).
T1 sequence (whole entry): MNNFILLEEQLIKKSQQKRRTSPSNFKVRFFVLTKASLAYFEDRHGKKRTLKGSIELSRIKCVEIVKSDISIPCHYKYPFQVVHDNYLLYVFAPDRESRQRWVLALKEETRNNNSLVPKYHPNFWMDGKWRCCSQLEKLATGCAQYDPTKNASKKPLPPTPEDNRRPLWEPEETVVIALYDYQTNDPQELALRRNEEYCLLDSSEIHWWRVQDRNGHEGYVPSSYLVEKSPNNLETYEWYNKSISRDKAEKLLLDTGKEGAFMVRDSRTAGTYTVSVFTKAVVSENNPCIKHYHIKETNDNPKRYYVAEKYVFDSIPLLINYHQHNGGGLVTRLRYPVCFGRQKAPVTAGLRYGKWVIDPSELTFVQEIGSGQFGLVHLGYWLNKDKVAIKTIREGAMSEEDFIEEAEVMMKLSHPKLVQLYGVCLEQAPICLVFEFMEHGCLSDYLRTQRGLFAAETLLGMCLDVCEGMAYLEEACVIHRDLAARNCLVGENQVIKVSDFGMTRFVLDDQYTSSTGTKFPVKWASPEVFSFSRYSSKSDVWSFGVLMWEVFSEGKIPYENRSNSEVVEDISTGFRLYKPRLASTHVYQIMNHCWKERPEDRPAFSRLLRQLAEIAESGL
The conditions noted are these: at 0.1 µM.

The target in assay [11] is T1, Tyrosine-protein kinase ITK/TSK (Homo sapiens). As to conditions: at 1 µM.
Assay [12] concerns the target Tyrosine-protein kinase JAK1 (Homo sapiens) (UniProt P23458). As to conditions: at 0.1 µM.
Assay [13] has the same target. The conditions noted are these: at 1 µM.
For assay [14], the target named is Tyrosine-protein kinase JAK2 (Homo sapiens) (UniProt O60674). The conditions noted are these: at 0.1 µM.
Assay [15] has the same target. As to conditions: at 1 µM.
The target in assay [16] is T2, Tyrosine-protein kinase JAK3 (Homo sapiens) (UniProt P52333).
T2 sequence (whole entry): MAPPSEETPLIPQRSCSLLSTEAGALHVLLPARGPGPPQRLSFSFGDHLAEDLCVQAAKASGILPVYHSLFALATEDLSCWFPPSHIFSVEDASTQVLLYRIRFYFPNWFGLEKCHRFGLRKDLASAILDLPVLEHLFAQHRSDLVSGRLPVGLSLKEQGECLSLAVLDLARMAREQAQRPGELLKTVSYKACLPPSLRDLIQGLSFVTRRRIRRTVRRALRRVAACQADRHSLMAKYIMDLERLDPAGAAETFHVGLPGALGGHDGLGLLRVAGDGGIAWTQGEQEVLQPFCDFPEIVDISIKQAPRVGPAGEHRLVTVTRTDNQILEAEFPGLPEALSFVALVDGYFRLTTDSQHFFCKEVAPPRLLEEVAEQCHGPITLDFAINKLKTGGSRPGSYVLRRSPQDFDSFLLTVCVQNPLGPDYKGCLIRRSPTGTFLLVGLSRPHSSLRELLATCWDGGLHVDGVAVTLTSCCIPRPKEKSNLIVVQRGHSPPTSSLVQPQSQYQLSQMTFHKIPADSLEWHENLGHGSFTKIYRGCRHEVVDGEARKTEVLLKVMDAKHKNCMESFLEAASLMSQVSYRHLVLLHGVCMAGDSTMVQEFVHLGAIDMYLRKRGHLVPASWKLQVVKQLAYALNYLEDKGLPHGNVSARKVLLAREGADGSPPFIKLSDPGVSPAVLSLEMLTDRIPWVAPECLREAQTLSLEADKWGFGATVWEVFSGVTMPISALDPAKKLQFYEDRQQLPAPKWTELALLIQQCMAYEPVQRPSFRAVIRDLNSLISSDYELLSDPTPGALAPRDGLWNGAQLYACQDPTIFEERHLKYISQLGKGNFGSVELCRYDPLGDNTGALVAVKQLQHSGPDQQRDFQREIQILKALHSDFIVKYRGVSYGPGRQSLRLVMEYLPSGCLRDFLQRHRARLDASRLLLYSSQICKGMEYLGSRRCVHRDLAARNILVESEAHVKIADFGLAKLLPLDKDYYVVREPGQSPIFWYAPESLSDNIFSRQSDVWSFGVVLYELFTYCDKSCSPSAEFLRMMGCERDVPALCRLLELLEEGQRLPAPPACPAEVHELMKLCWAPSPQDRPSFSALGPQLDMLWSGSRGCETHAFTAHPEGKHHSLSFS
As to conditions: at 0.1 µM.

Assay [17] concerns the target T2, Tyrosine-protein kinase JAK3 (Homo sapiens). As to conditions: at 1 µM.
Assay [18] concerns the target Vascular endothelial growth factor receptor 2 (Homo sapiens) (UniProt P35968). The conditions noted are these: at 0.1 µM.
For assay [19] the target is unchanged. The conditions noted are these: at 1 µM.
The target in assay [20] is Mast/stem cell growth factor receptor Kit (Homo sapiens) (UniProt P10721). The conditions noted are these: at 0.1 µM.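 Further: values are mean inhibition of KIT, from the GSK PKIS dataset.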

Sequence of Insulin receptor-related protein (Homo sapiens) (P14616 27-742 limits assumed): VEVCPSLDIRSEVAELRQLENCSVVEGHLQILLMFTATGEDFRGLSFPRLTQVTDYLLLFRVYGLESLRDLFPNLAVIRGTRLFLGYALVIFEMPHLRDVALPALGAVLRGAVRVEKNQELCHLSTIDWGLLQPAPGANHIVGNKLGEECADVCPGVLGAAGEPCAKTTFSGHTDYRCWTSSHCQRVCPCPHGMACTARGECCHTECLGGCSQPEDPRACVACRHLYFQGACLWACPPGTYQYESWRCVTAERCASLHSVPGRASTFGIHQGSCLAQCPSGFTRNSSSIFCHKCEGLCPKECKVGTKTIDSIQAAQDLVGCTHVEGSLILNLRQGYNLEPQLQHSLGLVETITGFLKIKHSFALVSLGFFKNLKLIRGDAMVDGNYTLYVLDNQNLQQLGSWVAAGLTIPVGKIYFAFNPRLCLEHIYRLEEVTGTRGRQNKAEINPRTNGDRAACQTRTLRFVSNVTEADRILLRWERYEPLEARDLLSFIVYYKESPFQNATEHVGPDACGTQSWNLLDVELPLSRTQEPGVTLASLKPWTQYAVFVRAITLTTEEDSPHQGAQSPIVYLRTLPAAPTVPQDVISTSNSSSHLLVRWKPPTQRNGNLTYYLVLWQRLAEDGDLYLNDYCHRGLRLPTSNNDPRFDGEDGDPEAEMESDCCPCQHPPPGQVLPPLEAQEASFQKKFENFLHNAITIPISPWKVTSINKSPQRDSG
Sequence of Insulin receptor-related protein (Homo sapiens) (P14616 747-1297 limits assumed): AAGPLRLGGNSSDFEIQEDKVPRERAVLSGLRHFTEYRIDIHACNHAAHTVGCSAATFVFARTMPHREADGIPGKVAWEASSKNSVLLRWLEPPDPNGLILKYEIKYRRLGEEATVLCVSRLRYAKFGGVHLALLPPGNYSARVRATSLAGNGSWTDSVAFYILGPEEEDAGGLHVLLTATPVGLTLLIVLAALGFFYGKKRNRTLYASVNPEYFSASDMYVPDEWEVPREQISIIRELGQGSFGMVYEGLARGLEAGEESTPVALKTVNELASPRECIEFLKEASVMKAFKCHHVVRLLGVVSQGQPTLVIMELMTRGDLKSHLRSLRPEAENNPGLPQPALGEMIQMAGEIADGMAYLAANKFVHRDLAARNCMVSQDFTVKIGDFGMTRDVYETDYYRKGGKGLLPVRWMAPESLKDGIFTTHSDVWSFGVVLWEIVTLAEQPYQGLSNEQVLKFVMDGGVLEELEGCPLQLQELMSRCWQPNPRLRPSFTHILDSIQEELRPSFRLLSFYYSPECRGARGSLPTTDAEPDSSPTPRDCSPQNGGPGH
Sequence of Insulin-like growth factor 1 receptor (Homo sapiens) (P08069 31-736 limits assumed): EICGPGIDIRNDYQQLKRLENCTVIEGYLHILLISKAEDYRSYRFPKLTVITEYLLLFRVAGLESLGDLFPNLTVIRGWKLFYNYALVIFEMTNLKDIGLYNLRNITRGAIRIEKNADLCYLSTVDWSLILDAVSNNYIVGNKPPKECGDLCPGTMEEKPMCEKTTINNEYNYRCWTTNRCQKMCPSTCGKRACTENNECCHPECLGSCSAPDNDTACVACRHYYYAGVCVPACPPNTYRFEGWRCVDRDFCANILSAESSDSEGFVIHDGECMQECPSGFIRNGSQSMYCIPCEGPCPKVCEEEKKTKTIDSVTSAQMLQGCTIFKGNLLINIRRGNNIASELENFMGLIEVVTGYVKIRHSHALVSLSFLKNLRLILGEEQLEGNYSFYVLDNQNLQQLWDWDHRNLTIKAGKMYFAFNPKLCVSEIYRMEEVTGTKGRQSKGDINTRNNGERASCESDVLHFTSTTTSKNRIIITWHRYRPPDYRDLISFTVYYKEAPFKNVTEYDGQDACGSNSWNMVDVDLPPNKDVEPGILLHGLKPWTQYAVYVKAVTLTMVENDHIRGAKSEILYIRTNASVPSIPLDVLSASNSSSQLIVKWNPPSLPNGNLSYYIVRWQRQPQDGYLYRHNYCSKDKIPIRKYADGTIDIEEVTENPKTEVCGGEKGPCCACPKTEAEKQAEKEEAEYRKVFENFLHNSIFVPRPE
Sequence of Insulin-like growth factor 1 receptor (Homo sapiens) (P08069 741-1367 limits assumed): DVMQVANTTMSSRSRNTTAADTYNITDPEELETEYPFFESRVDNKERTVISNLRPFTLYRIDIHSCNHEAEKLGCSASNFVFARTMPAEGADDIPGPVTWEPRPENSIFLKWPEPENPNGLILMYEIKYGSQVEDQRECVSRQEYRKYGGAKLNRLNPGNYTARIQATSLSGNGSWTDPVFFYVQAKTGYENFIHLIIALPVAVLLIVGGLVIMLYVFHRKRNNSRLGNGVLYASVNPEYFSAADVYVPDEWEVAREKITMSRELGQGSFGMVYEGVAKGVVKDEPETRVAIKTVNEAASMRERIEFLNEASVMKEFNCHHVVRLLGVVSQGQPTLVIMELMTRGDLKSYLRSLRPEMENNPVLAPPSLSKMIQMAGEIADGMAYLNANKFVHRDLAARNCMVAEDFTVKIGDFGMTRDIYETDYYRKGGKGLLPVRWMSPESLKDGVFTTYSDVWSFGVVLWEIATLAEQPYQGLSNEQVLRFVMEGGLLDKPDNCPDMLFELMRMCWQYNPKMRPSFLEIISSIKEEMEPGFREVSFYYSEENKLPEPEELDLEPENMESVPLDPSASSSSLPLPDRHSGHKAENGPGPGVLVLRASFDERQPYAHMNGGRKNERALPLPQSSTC
Sequence of Tyrosine-protein kinase HCK (Homo sapiens) (P08631 2-526 limits assumed): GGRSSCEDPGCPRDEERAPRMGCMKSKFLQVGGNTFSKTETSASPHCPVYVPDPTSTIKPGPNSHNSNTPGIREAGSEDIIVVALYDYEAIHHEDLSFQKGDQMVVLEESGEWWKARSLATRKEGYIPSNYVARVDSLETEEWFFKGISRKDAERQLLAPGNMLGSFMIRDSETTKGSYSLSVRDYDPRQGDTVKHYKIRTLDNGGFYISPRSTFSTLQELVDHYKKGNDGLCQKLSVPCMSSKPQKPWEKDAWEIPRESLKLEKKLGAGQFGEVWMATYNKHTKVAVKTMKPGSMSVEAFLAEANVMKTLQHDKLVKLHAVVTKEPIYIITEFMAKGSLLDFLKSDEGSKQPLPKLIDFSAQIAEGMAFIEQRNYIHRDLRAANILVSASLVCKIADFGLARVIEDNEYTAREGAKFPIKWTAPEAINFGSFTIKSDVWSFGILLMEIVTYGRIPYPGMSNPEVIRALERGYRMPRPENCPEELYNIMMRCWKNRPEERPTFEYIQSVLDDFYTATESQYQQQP
Sequence of Tyrosine-protein kinase Fyn (Homo sapiens) (P06241 2-537 limits assumed): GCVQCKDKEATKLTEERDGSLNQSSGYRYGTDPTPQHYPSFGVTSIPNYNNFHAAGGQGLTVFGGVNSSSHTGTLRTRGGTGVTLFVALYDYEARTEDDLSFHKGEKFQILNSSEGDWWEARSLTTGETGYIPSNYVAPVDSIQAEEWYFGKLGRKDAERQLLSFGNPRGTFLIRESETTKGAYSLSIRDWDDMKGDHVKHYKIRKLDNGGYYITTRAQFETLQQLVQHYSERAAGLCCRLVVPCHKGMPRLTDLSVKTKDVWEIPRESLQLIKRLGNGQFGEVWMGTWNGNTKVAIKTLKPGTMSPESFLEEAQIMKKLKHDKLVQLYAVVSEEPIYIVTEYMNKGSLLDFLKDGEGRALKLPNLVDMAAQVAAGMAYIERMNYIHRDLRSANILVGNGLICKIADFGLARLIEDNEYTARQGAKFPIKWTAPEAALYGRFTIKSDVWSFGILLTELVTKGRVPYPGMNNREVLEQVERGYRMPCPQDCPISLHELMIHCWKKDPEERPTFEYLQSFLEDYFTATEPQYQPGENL

Turning to `CCn1c(-c2nonc2N)nc2cnc(Oc3cccc(NC(=O)c4ccc(N(C)C)cc4)c3)cc21`, the inhibition in [1] is 1.97%; in assay [2], 4.12%; in [3] it was 4.03%; in [4], -0.26%; in [5], 0.33%; in assay [6], 2.97%. Besides, the inhibition in assay [7] was 3.14%; in [8], -0.46%; in assay [9], 0.53%; in assay [10], 0.98%; in assay [11], 0.86%; in assay [12] it was 0.78%. Also, the inhibition in assay [13] was 2.7%; in assay [14], 0.7%; in [15], 0.27%; in [16], -0.01%; in assay [17], -1.1%; in assay [18], 2.18%. Moreover, the inhibition worked out at 8.86% in [19] and 0.97% in assay [20].

For `O=C(Nc1n[nH]c2cc(-c3ccc(F)cc3)ccc12)C1CC1`, the inhibition in assay [1] stood at 3.69%; in [2], 5.36%; in [3], 8.36%; in assay [4], 4.19%; in assay [5], 0.88%; in [6], 3.21%. The inhibition came to 5.18% in [7]; 1.75% in [8]; 1.45% in assay [9]; 1.07% in assay [10]; 2.49% in [11]; 1.55% in assay [12]. For the same compound, the inhibition is 4.17% in [13]; 1.12% in [14]; 1.73% in [15]; -0.91% in assay [16]; -0.96% in assay [17]; 6.51% in assay [18]. Moreover, the figures for the inhibition in assay [19] and in assay [20] were 19.5% and 3.1%, respectively.

As to `CNC(=O)c1cc(-c2ccc(F)cc2)cc(-c2ccc(S(=O)(=O)N3CCCC3)cc2)c1N`, the inhibition in [1] came out at 5.48%; in assay [2], 2.71%; in assay [3], 3.16%; in assay [4], 0.57%; in assay [5] it was 1.32%; in assay [6], 4.78%. The inhibition in assay [7] is 5.39%; in assay [8], -0.17%; in assay [9] it was 1.33%; in assay [10], 1.41%; in [11] it was 0.87%; in assay [12], 0.17%. The inhibition is 1.74% in assay [13]; 1.75% in assay [14]; 3.18% in assay [15]; -1.74% in assay [16]; -0.38% in assay [17]; 1.67% in assay [18]. The inhibition in [19] stood at 6.2%; in assay [20], 3.86%.

On to `Fc1ccc(-c2cc(-c3c[nH]nc3-c3ccccn3)ccn2)cc1`, for which the inhibition came out at 5% in [1]; 5.58% in [2]; 6.04% in [3]; 0.26% in [4]; 1.04% in assay [5]; 6.47% in assay [6]. The inhibition in [7] worked out at 5.34%; in assay [8], 2.45%; in assay [9], 2.16%; in [10] it was 0.99%; in assay [11], 0.13%; in assay [12] it was 4.79%. The inhibition in assay [13] was 14.2%; in assay [14], 1%; in [15], 0.86%; in [16] it was -0.89%; in [17] it was -3.5%; in assay [18], 7.31%. The inhibition amounted to 22.2% in assay [19] and 5.29% in assay [20].

With `COc1cc(Nc2nccc(Nc3ccc4c(C)n[nH]c4c3)n2)cc(OC)c1OC`, the inhibition in assay [1] came out at 85.4%; in assay [2], 31.2%; in [3], 67.7%; in [4], 28%; in assay [5], 76.8%; in assay [6], 13.1%. The inhibition is 64.7% in [7]; 1.88% in assay [8]; 3.74% in assay [9]; 2.37% in assay [10]; 7.07% in assay [11]; 17.8% in [12]. Besides, the inhibition in [13] turned out to be 66.5%; in [14] it was 35.6%; in assay [15] it was 72.5%; in assay [16], 1.48%; in assay [17] it was 27.8%; in [18] it was 74.9%. Further, the inhibition in assay [19] stood at 72.5%; in assay [20], 77.3%.

As for `CS(=O)(=O)CCNCc1ccc(-c2ccc3ncnc(Nc4ccc(OCc5ccccc5)c(C(F)(F)F)c4)c3c2)o1`, the inhibition in assay [1] is 4.69%; in assay [2], 4.59%; in assay [3] it was 5.75%; in assay [4] it was -0.48%; in assay [5] it was -0.18%; in [6], 0.37%. For the same compound, the inhibition in [7] was determined as 2.62%; in assay [8] it was 2.84%; in assay [9], 2.56%; in assay [10], 0.4%; in [11], 2.16%; in assay [12], 2.98%. Further, the inhibition was 3.56% in assay [13]; 1.86% in assay [14]; -0.24% in assay [15]; -4.36% in assay [16]; -1.51% in [17]; 4.72% in [18]. Besides, the inhibition worked out at 5.31% in assay [19] and 6.66% in assay [20].

Take `COc1cccc(-c2c[nH]c3c(N/N=C/c4ccncc4)ncnc23)c1`: the inhibition in assay [1] was found to be 58.7%; in assay [2], 12.8%; in assay [3], 51.8%; in assay [4], 0.05%; in assay [5], 2.22%; in [6], 1.17%. Also, the inhibition in assay [7] amounted to 3.79%; in assay [8], 3.25%; in assay [9], 2.79%; in assay [10] it was 1.15%; in [11], 3.59%; in assay [12], 4.4%. For the same compound, the inhibition in assay [13] came out at 15.3%; in [14], 1.76%; in assay [15], 15.1%; in assay [16] it was 0.32%; in assay [17], 24.9%; in [18], 17.6%. For the same compound, the results for the inhibition in assay [19] and in [20] were 61% and 45.5%, respectively.
